# Experimental data: PubChem BioAssay AID1645860 (Buhrlage Lab, Dana-Farber Cancer Institute and Novartis …, 2021)
# Screen size: about 47,000 compounds; about 2,500 (5.3%) were called active. This excerpt belongs to a sample that is enriched for actives. Unmarked numbers belong to inactive results. Rule as the data show it: active = inhibition above about 30%; inactive = the rest.
# Biological target: Ubiquitin carboxyl-terminal hydrolase 30 (Homo sapiens) (UniProt Q70CQ3)
# Assay: inhibitors of human USP30 deubiquitinase (AID 1645860)
# Settings: purified USP30, Ub-rhodamine cleavage fluorescence; at 25 µM; active compounds read high
# Sequence of Ubiquitin carboxyl-terminal hydrolase 30 (Homo sapiens) (Q70CQ3 whole entry, looked up): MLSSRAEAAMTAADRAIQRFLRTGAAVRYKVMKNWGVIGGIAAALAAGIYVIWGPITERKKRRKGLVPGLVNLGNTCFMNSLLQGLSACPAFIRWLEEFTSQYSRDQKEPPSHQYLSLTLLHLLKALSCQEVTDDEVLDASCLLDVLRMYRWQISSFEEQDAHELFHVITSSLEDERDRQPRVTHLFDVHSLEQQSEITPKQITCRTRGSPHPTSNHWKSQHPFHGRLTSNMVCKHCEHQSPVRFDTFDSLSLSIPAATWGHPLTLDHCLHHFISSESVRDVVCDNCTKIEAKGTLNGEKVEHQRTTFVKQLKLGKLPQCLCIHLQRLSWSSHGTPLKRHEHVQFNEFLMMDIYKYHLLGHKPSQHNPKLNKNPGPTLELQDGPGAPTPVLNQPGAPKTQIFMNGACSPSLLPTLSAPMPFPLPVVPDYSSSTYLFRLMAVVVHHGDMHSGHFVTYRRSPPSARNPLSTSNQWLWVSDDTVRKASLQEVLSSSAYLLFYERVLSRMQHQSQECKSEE
row,SMILES,inhibition
1,Cc1cncc(C(=O)N[C@@H]2CC[C@H]3Oc4ccccc4N[C@H]3[C@@H]2O)c1,6.67%
2,Cc1ccc(-n2c(SCC(=O)N3CCOCC3)nnc2-c2cc3ccccc3o2)cc1,-10.7%
3,CC(C)C(=O)Nc1nc2ccc(CCC(=O)Nc3ccc(F)cc3)cc2s1,26.5%
4,COc1ccc(N2CCN(Cc3cc(=O)oc4cc(O)ccc34)CC2)cc1,8.3%
5,COc1ccc(-c2noc(-c3cccc(OCC(=O)NC(C)C)c3)n2)cc1,-1.09%
6,CCCc1cc(=O)oc2cc(OC(=O)C3CCN(C(=O)c4ccc(Cl)cc4)CC3)ccc12,29.6%
7,O=C(NCc1ccc2c(c1)OCO2)C1=CCN(Cc2ccccc2)CC1,-38.4%
8,O=C(COC(=O)c1ccc(F)c(S(=O)(=O)N2CCOCC2)c1)NCc1ccc2c(c1)OCO2,-3.24%
9,O=C(Nc1ccc(Cl)cc1)C1C2C=CC3(O2)C1C(=O)N(CCc1ccccc1Cl)C3C(=O)NC1CCCCC1 (configuration not stated),29.8%
10,O=C(Nc1ccc(C(F)(F)F)cc1)N1CCc2[nH]cnc2C1c1ccncc1 (configuration not stated),13%
11,COc1cccc(C(=O)NCc2ccc(-c3nc4cnccc4o3)cc2)c1,30.7% (active)
12,O=C(CSc1ccc2nnc(-c3ccccc3)n2n1)N1CCCc2ccccc21,51.5% (active)
13,CC(C)N(C(=O)CSc1nc2ccc([N+](=O)[O-])cc2s1)C(C)C,-147%
14,CN(CCc1ccccn1)CC(=O)N1CCc2ccccc21,-0.887%
15,O=c1c2ccccc2c(-c2nc(-c3ccncc3)no2)cn1-c1ccc(F)cc1,44.8% (active)
16,COc1ccc(C)cc1NC(=O)COC(=O)C1(c2ccccc2F)CCCC1,22.5%
17,O=C1CNC(=O)N1CC(O)Cn1c2ccc(Br)cc2c2cc(Br)ccc21 (configuration not stated),6.98%
18,COc1cc(NC(=O)c2noc3c2CCc2sccc2-3)cc(OC)c1,8.21%
19,COc1ccc(OCC(=O)Nc2noc(-c3ccccc3)n2)cc1,24.4%
20,O=C(NCc1ccncc1)C1CC(=O)N(c2cccc(C(F)(F)F)c2)C1 (configuration not stated),0.292%
21,Cc1ccc(NC(=O)CCC(=O)N(c2ccccc2)c2ccccc2)cc1Cl,17.2%
22,O=C(CN1CCN(CC(=O)Nc2ccc3c(c2)OCO3)CC1)Nc1ccc(F)cc1,-29.4%
23,CC(=O)Nc1ccc(C(=O)NCCn2c(C)nc3ccccc32)cc1,27.4%

row,SMILES,inhibition
1,CN(CCc1ccccc1)c1nccc(N2CCN(C(=O)c3csc(-c4cccnc4)n3)CC2)n1,51.1% (active)
2,Cc1ccc(CCNCc2c(C(=O)O)n(C)c3ccccc23)cc1,-4.51%
3,Cc1ccccc1NC(=O)Cc1csc2nc(-c3ccc(F)cc3)cn12,88.4% (active)
4,O=C(O)C1(Cc2nc3ccccc3s2)CCCCC1,11.5%
5,Cc1cc(=O)oc2c(C)c(OC(C)C(=O)NCc3ccncc3)ccc12 (configuration not stated),6.63%
6,COCCN1C(=O)Cc2c(C)nc(C3(C)CCCN(c4cc(C)ncn4)C3)nc21 (configuration not stated),-104%
7,Cc1ccccc1-c1nc(-c2cccc(OCC(=O)N3CCOCC3)c2)no1,44.8% (active)
8,N#Cc1ccc(NC(=O)Nc2cccn(Cc3ccccc3F)c2=O)cc1,11.4%
9,COc1ccccc1NC(=O)NCc1cnn2ccccc12,14.1%
10,O=C(c1nc(-c2cnccn2)no1)N1CCN(c2ccccc2F)CC1,-11.4%
11,O=C(c1cccnc1)N1CCN(c2cc(-c3ccccc3)[nH]n2)CC1,12.7%
12,Cc1ccc(-c2cc(C(F)F)n3ncc(C(=O)NCC(C)C)c3n2)cc1,38.7% (active)
13,CSc1cccc(NC(=O)CCc2ccc3nc[nH]c3c2)c1,-0.451%
14,CC(C)Cc1cc(C(=O)N2CCOC(c3nccnc3N)C2)n(C)n1 (configuration not stated),10.1%
15,COc1cc(OC)cc(C(=O)Nc2cccc(CCc3nc4ccc(C)cc4[nH]3)c2)c1,26%
16,Cn1c(=O)c2c(ncn2CC(=O)OCc2cccc([N+](=O)[O-])c2)n(C)c1=O,13.8%
17,COCCN1CC(C(=N)N)C(=O)NC1=O (configuration not stated),-45.1%
18,O=C(Cn1cccc(-c2nc(-c3ccccc3)no2)c1=O)Nc1ccccc1F,-12.8%
19,COc1ccc(C(CNC(=O)c2oc3ccccc3c2C)N2CCOCC2)cc1 (configuration not stated),0.732%
20,O=C(Cn1c(-c2nc(-c3ccc(F)cc3)no2)cccc1=O)N1CCCC1,11.4%
21,Cc1ccccc1CNS(=O)(=O)c1c[nH]c2ncccc12,-1.83%
22,COc1ccccc1NC(=O)Nc1ccc(CCc2nc3ccccc3[nH]2)cc1,-27.4%
23,O=C(COc1ccccc1Cl)NCC(c1ccco1)N1CCOCC1 (configuration not stated),-52.2%

row,SMILES,inhibition
1,COc1ccc(CCC(=O)Nc2ccc3nc(N4CCOCC4)cc(C)c3c2)cc1,-2.1%
2,Cc1nc2cc(C(=O)NCc3ccccn3)ccc2n1-c1cccc(F)c1,0.251%
3,CN1CCN(S(=O)(=O)c2cccc(C(=O)Nc3cccc(S(N)(=O)=O)c3)c2)CC1,7.83%
4,Cc1nn(-c2ccc(F)cc2F)c2c1C(C(=O)c1cc3ccccc3o1)CC(=O)N2 (configuration not stated),33.3% (active)
5,O=C(Cn1cnc2ccccc21)N1CCCc2ccccc21,-7.37%
6,c1cc(CNCc2ccc3c(c2)OCO3)ccn1,0.888%
7,COc1ccc(C(NC(=O)CN(C)Cc2ccc3c(c2)OCO3)c2ccccc2)cc1 (configuration not stated),42% (active)
8,O=C(C1CCOCC1)N1CCc2nc3ccccc3n2C(Cc2ccccc2)C1 (configuration not stated),8.3%
9,O=C(CC1(O)C(=O)N(Cc2cccc3ccccc23)c2ccccc21)c1cccc2ccccc12 (configuration not stated),2.93%
10,O=C(Nc1ccccc1F)Nc1nnc2cccc(Cl)n12,-21.8%
11,CC(C)(C)c1ccc(Oc2ccc(NC(=O)c3ccc4c(c3)CCO4)cn2)cc1,34.9% (active)
12,O=C(Nc1ccccc1F)C1CCCN(c2nnc3ccccn23)C1 (configuration not stated),8.96%
13,Cc1ccc(CNC(=O)CC(c2ccccc2)c2ccccc2)cc1,34.5% (active)
14,CC(C)(C)n1nc(C2CC2)c(Br)c1NC(=O)c1ccccc1F,35.5% (active)
15,CC(C)[C@H](NC(=O)N1CCn2c1nc1ccccc12)C(=O)NCCc1ccccc1,-9.82%
16,Cc1cccc2c1N(C(=O)Nc1ccc(OCc3ccccc3)cc1)CCC2,16.1%
17,Cn1ccc(-c2cc(C(=O)NC3CC3)c3ccccn23)n1,-423%
18,Cc1ccc(N2CCn3c(nc4ccccc43)C2)cc1NS(C)(=O)=O,-304%
19,O=C(Cc1nc(-c2ccccn2)n[nH]1)NC1CCCCCC1,-21.9%
20,CC(=O)Nc1ccc(S(=O)(=O)N2CCC(CC(=O)NC(C)c3ccccc3)CC2)cc1 (configuration not stated),31.5% (active)
21,CC(C)=CCC(O)C1=CC(=O)c2c(O)ccc(O)c2C1=O (configuration not stated),74.5% (active)
22,O=C(CN1CCCC1c1ccc2c(c1)OCCCO2)NCCc1ccccc1F (configuration not stated),-52%
23,Cc1ccc(CNC(=O)c2cnn3c4c(cnc23)C(=O)CCC4)cc1,-12.6%

row,SMILES,inhibition
1,COc1ccc(C(=O)CSc2nnc(CC(=O)Nc3ccc(C)cc3)n2C)cc1OC,9.07%
2,Cc1cccc(NC(=O)Cn2c(=O)n(Cc3nc(C)no3)c(=O)c3ccccc32)c1,14.7%
3,COc1cccc(O[C@@H]2C[C@@H](NC(=O)C3CCOCC3)[C@H](O)[C@H]2O)c1,7.84%
4,CC(OC(=O)c1cn(-c2ccccc2)nc1-c1cccnc1)C(=O)Nc1cccc(S(=O)(=O)N(C)C)c1 (configuration not stated),55.1% (active)
5,COc1ccccc1Nc1nc(-c2cnc(N3CCCC3)nc2C)cc(=O)[nH]1,23.2%
6,O=C(C1CCCCC1)N1CCCC(c2ccnc3ncnn23)C1 (configuration not stated),21.7%
7,CCOc1nc2cccnc2n(CC(=O)Nc2ccc(F)cc2F)c1=O,-13%
8,CCOc1ccc2[nH]c3c(=O)n(Cc4cccnc4)cnc3c2c1,22%
9,O=C(CCCOc1ccc(F)cc1F)N1CCC(c2[nH]nc3nccnc23)CC1,-12.7%
10,CC(C)(C)OC(=O)N1CCC2(CC1)NC(=O)C1(CCCCC1)N2,16.4%
11,CC(=O)CCCSc1ncnc2c1sc1nc(N3CCOCC3)c3c(c12)CC(C)(C)OC3,36.7% (active)
12,Cc1c(-c2noc(-c3cccc(N(C)C)c3)n2)nnn1Cc1cccc(F)c1,-2.61%
13,CCCC(=O)Nc1nc2ccc(CCC(=O)NCc3ccc(F)cc3)cc2s1,-10.2%
14,CCN1C(=O)c2c(C(=O)NC3CC3)ncn2CC1(C)C(=O)NC1CCCC1 (configuration not stated),9.61%
15,CCC(=O)N1CCc2cc(S(=O)(=O)NC(Cc3ccccc3)C(=O)Nc3ccccc3OC)ccc21 (configuration not stated),-0.729%
16,CC(C)(C)c1ccc(-c2nnc3n2-c2ccccc2SC3)cc1,56.7% (active)
17,CC(C)(C)C(=O)N1CCC2(COCc3cnc(NCc4ccco4)nc32)C1 (configuration not stated),2.12%
18,Cc1ccccc1CNC(=O)N1CCC2(CC1)NC(=O)[C@H]1CN(c3ncccn3)C[C@H]12,25.7%
19,COCCCNC(=O)[C@H](Cc1ccccc1)NC(=O)N1CCn2c1nc1ccccc12,1.89%
20,COc1cccc(NC(=O)Cn2c(C)cc(C)c2-c2nc(C(C)C)no2)c1,-10.3%
21,CCCOc1ccc(C2Nc3ccccc3S(=O)(=O)N2Cc2ccccc2)cc1OCC (configuration not stated),11%
22,Cc1nc2cccnc2nc1C,-39.7%
23,Cc1ccc(C(=O)Nc2nccnc2C(=O)NCc2ccc3c(c2)OCO3)cc1,-13.1%
